# Data published in PMC7862700, “An all-to-all approach to the identification of sequence-specific readers for epigenetic DNA modifications on cytosine”.
# Key:
# Test in all cases: DAPPL (digital affinity profiling via proximity ligation, sequencing); 10 mM Tris-HCl pH 7.5, 50 mM NaCl, 1 mM DTT, 4% glycerol, room temperature, 30 min; GST-TFs on glutathione beads, 16-mer random dsDNA library, 0.1% formaldehyde crosslink after washing; high values mean tight binding
# Settings in all cases: protein: recombinant; tags: N-terminal GST; dsDNA, one strand shown
# ELK1 = target: T1, ELK1 (Homo sapiens, UniProt P19419 1-428)
# T1 sequence: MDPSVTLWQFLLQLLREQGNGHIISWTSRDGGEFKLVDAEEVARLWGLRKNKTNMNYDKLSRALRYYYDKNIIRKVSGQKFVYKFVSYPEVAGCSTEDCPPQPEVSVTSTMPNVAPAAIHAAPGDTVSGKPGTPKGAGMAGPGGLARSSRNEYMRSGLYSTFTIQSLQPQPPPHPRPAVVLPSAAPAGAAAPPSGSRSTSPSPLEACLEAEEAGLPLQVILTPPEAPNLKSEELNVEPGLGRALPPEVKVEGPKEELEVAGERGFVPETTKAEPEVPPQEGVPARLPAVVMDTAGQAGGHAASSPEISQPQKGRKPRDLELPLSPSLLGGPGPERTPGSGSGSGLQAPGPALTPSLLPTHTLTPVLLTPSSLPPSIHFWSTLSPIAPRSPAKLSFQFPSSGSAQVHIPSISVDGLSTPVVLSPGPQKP
# In short: (§1)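 Human transcription factors fused to GST were expressed in yeast, captured on glutathione beads, given DNA barcodes and pooled with a GST-only negative control. Pools were incubated with 200 nmole of a 16-mer random double-stranded DNA library in Tris/NaCl/DTT/glycerol buffer at room temperature for 30 min. They were then washed, crosslinked with 0.1% formaldehyde, proximity-ligated (BsaI/T4 ligase, 1 h, 37 °C), PCR-amplified and sequenced on an Illumina NextSeq500. Binding signal is each 6-mer's read frequency for a factor divided by its frequency for the GST control.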
# GABPA = target: T2, GABPA (Homo sapiens, UniProt Q06546 1-454)
# T2 sequence: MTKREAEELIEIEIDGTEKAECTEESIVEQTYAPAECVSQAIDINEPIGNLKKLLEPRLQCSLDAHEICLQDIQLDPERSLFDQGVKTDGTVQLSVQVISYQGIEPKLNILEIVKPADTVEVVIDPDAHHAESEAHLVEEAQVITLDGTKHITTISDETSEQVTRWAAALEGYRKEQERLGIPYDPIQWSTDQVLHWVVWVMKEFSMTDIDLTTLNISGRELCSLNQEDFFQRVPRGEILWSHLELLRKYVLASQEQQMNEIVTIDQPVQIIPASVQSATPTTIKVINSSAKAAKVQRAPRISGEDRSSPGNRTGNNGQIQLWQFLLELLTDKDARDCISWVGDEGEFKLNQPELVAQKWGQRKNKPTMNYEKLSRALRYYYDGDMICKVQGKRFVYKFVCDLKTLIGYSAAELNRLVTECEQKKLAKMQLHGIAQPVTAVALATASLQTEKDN
# In short: as §1
# ERG = target: T3, ERG (Homo sapiens, UniProt P11308 1-479)
# T3 sequence: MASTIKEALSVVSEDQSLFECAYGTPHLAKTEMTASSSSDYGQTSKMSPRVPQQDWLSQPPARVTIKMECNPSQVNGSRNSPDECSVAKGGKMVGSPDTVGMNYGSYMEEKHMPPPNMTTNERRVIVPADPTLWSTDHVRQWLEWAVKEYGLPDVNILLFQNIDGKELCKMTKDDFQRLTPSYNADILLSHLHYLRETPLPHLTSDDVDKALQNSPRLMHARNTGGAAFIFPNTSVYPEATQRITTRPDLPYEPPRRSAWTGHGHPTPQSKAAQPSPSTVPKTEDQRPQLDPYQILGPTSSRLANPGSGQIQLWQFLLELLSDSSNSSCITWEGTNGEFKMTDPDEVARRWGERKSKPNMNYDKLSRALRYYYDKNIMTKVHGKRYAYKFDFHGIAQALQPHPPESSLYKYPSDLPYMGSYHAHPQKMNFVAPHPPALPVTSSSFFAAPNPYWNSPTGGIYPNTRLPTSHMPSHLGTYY
# In short: as §1
# ELF1 = ELF1 (Homo sapiens, UniProt P32519 1-619)
# In short: as §1
# EHF = target: T4, EHF (Homo sapiens, UniProt Q9NZC4 1-300)
# T4 sequence: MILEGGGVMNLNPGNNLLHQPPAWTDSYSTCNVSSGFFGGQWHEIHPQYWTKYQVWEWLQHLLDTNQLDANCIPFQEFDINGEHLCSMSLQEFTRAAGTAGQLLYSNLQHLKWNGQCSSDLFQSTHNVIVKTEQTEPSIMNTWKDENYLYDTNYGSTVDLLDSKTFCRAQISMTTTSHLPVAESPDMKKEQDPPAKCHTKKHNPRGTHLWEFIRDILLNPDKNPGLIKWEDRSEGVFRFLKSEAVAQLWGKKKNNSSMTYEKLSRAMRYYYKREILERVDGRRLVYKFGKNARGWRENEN
# In short: as §1
# SPIB = SPIB (Homo sapiens, UniProt Q01892 1-262)
# In short: as §1
# ELK3 = target: T5, ELK3 (Homo sapiens, UniProt P41970 1-407)
# T5 sequence: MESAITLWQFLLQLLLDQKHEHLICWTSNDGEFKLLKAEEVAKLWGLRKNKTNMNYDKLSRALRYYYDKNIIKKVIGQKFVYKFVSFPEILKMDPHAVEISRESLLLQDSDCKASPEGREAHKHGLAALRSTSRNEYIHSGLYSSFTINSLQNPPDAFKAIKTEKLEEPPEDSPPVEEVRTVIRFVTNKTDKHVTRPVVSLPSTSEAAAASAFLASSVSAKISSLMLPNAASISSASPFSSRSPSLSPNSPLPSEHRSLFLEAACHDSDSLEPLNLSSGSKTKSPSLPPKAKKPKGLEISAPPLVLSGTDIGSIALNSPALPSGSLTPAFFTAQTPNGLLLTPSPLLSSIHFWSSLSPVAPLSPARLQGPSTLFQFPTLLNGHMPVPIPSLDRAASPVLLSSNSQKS
# In short: as §1
# ETV5 = ETV5 (Homo sapiens, UniProt P41161 1-510)
# In short: as §1
# ELF4 = ELF4 (Homo sapiens, UniProt Q99607 1-663)
# In short: as §1
# ELK4 = target: T6, ELK4 (Homo sapiens, UniProt P28324-2 1-405)
# T6 sequence: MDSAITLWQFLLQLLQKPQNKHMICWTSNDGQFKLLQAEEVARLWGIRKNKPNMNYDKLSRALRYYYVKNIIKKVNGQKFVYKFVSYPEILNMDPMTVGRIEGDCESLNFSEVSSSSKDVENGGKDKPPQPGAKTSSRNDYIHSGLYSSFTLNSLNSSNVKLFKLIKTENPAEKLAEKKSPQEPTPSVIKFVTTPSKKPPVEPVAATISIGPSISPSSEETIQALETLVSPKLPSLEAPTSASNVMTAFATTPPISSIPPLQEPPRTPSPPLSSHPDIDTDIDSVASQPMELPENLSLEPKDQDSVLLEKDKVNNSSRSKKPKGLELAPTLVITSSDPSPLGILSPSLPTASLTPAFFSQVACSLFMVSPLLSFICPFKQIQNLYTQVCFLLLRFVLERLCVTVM
# In short: as §1
# ELF3 = target: T7, ELF3 (Homo sapiens, UniProt P78545 1-371)
# T7 sequence: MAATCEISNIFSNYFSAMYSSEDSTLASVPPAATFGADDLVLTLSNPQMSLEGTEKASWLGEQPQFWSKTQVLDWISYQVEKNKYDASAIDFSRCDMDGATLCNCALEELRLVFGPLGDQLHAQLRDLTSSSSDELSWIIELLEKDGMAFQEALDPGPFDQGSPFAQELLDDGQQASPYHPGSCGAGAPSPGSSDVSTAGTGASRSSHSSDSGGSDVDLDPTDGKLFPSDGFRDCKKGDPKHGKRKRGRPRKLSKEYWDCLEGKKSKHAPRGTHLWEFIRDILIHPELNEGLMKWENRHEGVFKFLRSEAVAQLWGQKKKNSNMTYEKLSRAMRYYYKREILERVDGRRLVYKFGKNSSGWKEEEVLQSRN
# In short: as §1
# ETV1 = ETV1 (Homo sapiens, UniProt P50549 1-477)
# In short: as §1
# ERF = target: T8, ERF (Homo sapiens, UniProt P50548 1-548)
# T8 sequence: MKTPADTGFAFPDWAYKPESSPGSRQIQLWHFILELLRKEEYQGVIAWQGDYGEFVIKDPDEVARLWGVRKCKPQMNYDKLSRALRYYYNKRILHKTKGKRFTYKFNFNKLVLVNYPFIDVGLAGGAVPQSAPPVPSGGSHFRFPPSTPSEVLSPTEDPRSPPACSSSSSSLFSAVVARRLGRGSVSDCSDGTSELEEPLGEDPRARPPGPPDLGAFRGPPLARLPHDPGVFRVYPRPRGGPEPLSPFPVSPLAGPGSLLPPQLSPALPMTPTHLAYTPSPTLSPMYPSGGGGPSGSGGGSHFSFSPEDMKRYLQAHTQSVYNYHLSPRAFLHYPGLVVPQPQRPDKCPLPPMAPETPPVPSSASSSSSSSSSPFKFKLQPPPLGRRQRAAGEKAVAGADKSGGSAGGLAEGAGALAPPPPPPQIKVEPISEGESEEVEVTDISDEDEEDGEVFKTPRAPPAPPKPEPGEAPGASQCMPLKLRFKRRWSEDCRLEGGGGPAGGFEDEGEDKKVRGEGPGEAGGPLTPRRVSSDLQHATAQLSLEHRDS
# In short: as §1
# SPDEF = target: T9, SPDEF (Homo sapiens, UniProt O95238 1-335)
# T9 sequence: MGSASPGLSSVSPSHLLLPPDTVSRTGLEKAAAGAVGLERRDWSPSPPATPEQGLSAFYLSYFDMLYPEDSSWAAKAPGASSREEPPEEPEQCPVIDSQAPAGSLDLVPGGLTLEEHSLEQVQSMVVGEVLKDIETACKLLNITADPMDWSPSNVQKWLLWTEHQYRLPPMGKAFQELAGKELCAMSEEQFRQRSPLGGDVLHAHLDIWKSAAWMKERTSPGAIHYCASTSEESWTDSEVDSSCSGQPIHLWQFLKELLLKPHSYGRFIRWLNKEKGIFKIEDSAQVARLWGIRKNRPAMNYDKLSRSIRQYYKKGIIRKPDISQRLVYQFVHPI
# In short: as §1
# ETV3 = target: T10, ETV3 (Homo sapiens, UniProt P41162-2 1-143)
# T10 sequence: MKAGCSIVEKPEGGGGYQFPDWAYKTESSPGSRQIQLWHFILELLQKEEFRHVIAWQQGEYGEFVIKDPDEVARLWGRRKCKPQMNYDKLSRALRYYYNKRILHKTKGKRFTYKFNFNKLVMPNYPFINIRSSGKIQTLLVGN
# In short: as §1
# FEV = target: T11, FEV (Homo sapiens, UniProt Q99581 1-238)
# T11 sequence: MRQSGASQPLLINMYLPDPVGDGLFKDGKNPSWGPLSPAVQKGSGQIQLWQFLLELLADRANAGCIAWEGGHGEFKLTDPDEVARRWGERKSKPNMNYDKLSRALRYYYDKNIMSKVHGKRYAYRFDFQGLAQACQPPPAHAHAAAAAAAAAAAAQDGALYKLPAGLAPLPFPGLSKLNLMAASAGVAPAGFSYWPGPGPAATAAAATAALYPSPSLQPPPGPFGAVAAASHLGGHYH
# In short: as §1
# ETS2 = target: T12, ETS2 (Homo sapiens, UniProt P15036 1-469)
# T12 sequence: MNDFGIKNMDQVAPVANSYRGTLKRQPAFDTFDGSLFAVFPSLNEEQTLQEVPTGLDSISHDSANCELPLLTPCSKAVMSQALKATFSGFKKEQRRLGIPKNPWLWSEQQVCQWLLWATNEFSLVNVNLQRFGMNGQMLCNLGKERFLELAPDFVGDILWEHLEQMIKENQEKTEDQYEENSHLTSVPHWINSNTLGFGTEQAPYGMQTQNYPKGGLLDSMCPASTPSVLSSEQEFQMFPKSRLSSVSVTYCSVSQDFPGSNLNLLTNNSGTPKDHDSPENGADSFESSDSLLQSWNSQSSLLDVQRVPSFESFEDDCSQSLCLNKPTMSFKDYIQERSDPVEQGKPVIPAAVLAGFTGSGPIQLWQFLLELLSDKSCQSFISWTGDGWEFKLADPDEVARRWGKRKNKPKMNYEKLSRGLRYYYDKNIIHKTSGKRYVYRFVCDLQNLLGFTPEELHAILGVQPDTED
# In short: as §1
# Sequence of ETV1 (P50549 whole entry): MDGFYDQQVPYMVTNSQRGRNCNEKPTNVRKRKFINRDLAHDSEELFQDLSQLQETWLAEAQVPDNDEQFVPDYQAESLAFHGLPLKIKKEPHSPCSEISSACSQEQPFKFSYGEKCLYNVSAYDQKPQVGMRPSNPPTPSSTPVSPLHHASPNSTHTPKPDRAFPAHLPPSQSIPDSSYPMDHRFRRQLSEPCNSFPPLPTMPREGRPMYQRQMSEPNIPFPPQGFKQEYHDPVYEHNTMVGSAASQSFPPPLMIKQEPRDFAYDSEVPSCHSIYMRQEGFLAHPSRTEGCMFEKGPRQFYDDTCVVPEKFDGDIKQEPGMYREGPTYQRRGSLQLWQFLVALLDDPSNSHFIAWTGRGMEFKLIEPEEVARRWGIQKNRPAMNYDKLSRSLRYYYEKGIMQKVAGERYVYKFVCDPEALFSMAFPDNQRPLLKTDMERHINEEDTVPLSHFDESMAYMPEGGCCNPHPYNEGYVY
# Sequence of ETV5 (P41161 whole entry): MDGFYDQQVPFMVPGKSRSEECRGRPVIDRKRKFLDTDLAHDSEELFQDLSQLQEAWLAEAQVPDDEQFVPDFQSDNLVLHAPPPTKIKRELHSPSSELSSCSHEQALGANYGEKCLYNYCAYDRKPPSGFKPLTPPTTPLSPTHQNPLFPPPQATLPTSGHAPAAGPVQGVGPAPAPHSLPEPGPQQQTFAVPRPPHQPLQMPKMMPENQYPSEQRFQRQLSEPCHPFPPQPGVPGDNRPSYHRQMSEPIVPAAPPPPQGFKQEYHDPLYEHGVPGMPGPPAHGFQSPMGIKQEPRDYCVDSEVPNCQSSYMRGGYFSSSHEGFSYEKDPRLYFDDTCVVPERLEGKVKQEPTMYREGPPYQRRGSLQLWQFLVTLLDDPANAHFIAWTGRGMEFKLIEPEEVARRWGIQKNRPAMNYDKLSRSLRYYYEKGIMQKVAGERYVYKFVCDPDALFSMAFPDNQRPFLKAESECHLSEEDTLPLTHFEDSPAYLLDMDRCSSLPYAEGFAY
# Sequence of ELF4 (Q99607 whole entry): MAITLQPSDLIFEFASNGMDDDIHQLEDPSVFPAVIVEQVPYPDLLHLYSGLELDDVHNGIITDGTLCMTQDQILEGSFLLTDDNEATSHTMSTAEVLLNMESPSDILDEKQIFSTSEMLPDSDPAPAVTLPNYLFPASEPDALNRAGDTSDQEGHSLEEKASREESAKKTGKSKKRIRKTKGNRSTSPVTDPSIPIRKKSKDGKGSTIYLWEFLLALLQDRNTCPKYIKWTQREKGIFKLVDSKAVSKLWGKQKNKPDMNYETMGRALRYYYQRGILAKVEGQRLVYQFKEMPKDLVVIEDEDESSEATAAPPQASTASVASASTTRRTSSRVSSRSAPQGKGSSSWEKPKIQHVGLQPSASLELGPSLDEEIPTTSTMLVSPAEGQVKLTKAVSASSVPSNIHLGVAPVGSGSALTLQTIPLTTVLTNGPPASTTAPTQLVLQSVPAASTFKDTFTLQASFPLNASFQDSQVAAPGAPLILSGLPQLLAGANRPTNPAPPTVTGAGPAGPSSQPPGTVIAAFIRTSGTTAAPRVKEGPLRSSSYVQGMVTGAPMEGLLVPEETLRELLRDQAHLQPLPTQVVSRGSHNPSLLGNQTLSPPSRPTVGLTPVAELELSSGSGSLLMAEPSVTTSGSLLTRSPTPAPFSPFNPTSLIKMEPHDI
# Sequence of SPIB (Q01892 whole entry): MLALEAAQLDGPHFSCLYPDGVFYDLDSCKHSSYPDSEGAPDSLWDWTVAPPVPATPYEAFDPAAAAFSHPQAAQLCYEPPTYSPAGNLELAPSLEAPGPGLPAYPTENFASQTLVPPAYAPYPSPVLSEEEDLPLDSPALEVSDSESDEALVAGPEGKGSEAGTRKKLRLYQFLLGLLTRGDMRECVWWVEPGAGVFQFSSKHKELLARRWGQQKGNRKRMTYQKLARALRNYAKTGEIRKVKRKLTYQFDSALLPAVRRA
# Sequence of ELF1 (P32519 whole entry): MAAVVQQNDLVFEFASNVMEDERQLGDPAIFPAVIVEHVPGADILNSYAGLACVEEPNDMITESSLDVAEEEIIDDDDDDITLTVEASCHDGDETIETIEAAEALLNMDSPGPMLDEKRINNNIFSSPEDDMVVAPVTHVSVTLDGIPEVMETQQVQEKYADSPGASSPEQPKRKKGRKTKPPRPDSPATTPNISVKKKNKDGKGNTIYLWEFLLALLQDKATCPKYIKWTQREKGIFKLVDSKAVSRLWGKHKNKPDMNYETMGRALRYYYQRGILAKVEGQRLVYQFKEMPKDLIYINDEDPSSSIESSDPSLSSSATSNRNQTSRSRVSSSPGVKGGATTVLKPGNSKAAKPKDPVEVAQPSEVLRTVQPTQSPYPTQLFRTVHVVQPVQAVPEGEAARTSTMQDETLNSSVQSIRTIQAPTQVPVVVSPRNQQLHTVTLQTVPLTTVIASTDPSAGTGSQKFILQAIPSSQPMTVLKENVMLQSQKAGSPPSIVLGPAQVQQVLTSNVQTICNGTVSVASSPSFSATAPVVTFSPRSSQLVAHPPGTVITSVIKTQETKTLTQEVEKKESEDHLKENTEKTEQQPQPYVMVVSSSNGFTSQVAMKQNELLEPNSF
Sequence,binding signal (ELK1),binding signal (GABPA),binding signal (ERG),binding signal (ELF1),binding signal (EHF),binding signal (SPIB),binding signal (ELK3),binding signal (ETV5),binding signal (ELF4),binding signal (ELK4),binding signal (ELF3),binding signal (ETV1),binding signal (ERF),binding signal (SPDEF),binding signal (ETV3),binding signal (FEV),binding signal (ETS2)
GTACTG,"1.02 fold enrichment (6-mer frequency, TF over GST control)","1.04 fold enrichment (6-mer frequency, TF over GST control)","1.09 fold enrichment (6-mer frequency, TF over GST control)","1.12 fold enrichment (6-mer frequency, TF over GST control)","1.06 fold enrichment (6-mer frequency, TF over GST control)","1 fold enrichment (6-mer frequency, TF over GST control)","1.08 fold enrichment (6-mer frequency, TF over GST control)","1.08 fold enrichment (6-mer frequency, TF over GST control)","1.05 fold enrichment (6-mer frequency, TF over GST control)","1.15 fold enrichment (6-mer frequency, TF over GST control)","1 fold enrichment (6-mer frequency, TF over GST control)","1.02 fold enrichment (6-mer frequency, TF over GST control)","1.02 fold enrichment (6-mer frequency, TF over GST control)","1.03 fold enrichment (6-mer frequency, TF over GST control)","1.11 fold enrichment (6-mer frequency, TF over GST control)",,
AGCTCG,,"1.04 fold enrichment (6-mer frequency, TF over GST control)",,,,,"1.04 fold enrichment (6-mer frequency, TF over GST control)","1.04 fold enrichment (6-mer frequency, TF over GST control)",,,,"1.01 fold enrichment (6-mer frequency, TF over GST control)","1.08 fold enrichment (6-mer frequency, TF over GST control)",,,"1.03 fold enrichment (6-mer frequency, TF over GST control)","1.01 fold enrichment (6-mer frequency, TF over GST control)"
